SMILES strings stand for the structures.

For this assay, the target named is Shiga toxin 2 (Escherichia coli O157:H7) (UniProt P09385+P09386). As to the kind of experiment: E. coli 0.157:H7 Shiga Toxin SOP - stx2 screening assay. Details: scale not given: direction of the effect not stated beside the values. The note with it: 30 µM. The class given is functional.
Turning to `CC(C)c1ccc(O)c(C(=O)N2CCN(Cc3cscn3)CC2)c1`, the Percent Effect was -7.95%.
Regarding `CC(C)Nc1nc(N2CCCC2)nc2c1CN(C(C)C)CC2`, the Percent Effect is -118%.
For `CN1CCN(c2cc(CNC(=O)c3ccc(=O)n(C)c3)ccn2)CC1` the value was -0.684%.
As for `CN(Cc1cnn(C)c1)C(=O)NC1CCC(O)CC1` (stereo not given), the Percent Effect was 12%.
As to `CCCNC(=O)CNc1ccc(C(=O)N2CCCCC2C)cc1C` (stereo not given), the Percent Effect is 10.6%.
As for `Cn1ccc(CN2CCC(NC(=O)Cc3ccccc3)CC2)cc1=O`, the Percent Effect came out at 8%.
In the case of `CCn1cnnc1CNC(=O)N1CCCN(C(C)=O)CC1`, the Percent Effect stood at 25.6%.
With `Cc1nsc(N2CCCN(c3nc(C4CC4)ns3)CC2)n1`, the Percent Effect was -18.6%.
`CCn1cnnc1C1CCN(C(=O)c2cnc3ccccc3n2)CC1`: the Percent Effect was -10.9%.
Consider `CN(CC(=O)N1CCC(C(O)c2ccccc2)CC1)c1cnccn1` (stereo not given), for which the Percent Effect is -9.59%.
Regarding `COc1cc(C(=O)N(Cc2ccco2)C2CC2)cc2c1OCCO2`, the Percent Effect was -6.37%.
With `Brc1cc2c(cc1CN1CCC(N3CCCCC3)CC1)OCCO2`, the Percent Effect was -51.2%.
Take `CN1CCN(Cc2cnc3n2CCN(Cc2cccs2)C3)CC1`: the Percent Effect was -18.8%.
For `Cc1cnnn1Cc1ncn2c1CN(Cc1cccs1)CCC2` the value was -3.58%.
For the compound `Clc1ccccc1C1(c2ccnc(-c3ncccn3)n2)CCNCC1`, the Percent Effect is -34.1%.
For `CC(C)c1n[nH]c(C2CN(C(=O)CCCn3cccn3)CCO2)n1` (stereo not given) the value was -10.6%.
For `Cn1ccnc1CN1CCC2(CC1)CC(NC(=O)c1ccccn1)CO2` (stereo not given) the value was -19.4%; for `CC(NCc1ccc(F)cc1)c1ccc(OCC(=O)NC2CC2)cc1` (stereo not given), -19.1%.
Consider `COc1cc(C)nc(N2CCN(C(=O)c3ccccc3C)CC2)n1`, for which the Percent Effect stood at 3.55%.
With `CCOCCN1CCn2c(C)nnc2C1`, the Percent Effect was -30.6%.
Turning to `CC(C)CNc1nc(C(=O)/N=c2\[nH]nc(C(C)(C)C)s2)cs1`, the Percent Effect is -23.9%.
On to `CSCc1cccc(C(=O)N2CCN(CC(C)O)CC2)c1` (stereo not given), for which the Percent Effect stood at 7.3%.
On to `CC(C)C(Sc1nnnn1-c1ccccc1)C(=O)NCc1cccnc1` (stereo not given), for which the Percent Effect was 8.76%.
For `CN1CCC(Oc2ccc(NC(=O)c3cccc(Cl)c3)cc2)CC1` the value was -51%.
For `CC(=O)N(C)c1nc(CN2CCCCC2Cn2cncn2)cs1` (stereo not given) the value was 9.21%.
Consider `COCC(O)CN(C)C(=O)NC1CCN(Cc2ccccn2)CC1` (stereo not given), for which the Percent Effect is -36.8%.
Take `Cc1ccc(=O)n(CC2(O)CCN(Cc3cnc(C)nc3)CC2)n1`: the Percent Effect came to 5.87%.
For the compound `COCC(=O)N1CC[C@@H](O)[C@@H]1Cc1ccccc1`, the Percent Effect came to 3.46%.
As for `c1coc(-c2noc(CN3CCC(c4ccn[nH]4)CC3)n2)c1`, the Percent Effect was 0.0749%.
Regarding `O=c1[nH]c2c(c(=O)n1C1CCCCC1)CCC2Nc1ccccc1` (stereo not given), the Percent Effect is 1.28%.
Consider `CCSCCNC(=O)C(c1cccc(C)c1)N(C)C` (stereo not given), for which the Percent Effect is -22.9%.
In the case of `Cc1cnccc1CN1C[C@@H](O)[C@H](Oc2ccccc2)C1`, the Percent Effect was -4.47%.
As for `c1cc(-c2cnccn2)cc(-c2ccn(CCN3CCCC3)n2)c1`, the Percent Effect is -29.3%.
Take `CS(=O)(=O)CC(=O)N1C[C@H]2CCC[C@@]2(COCc2ccccn2)C1`: the Percent Effect was -6.39%.
For `CCc1nc(C2CCCN2C(=O)CCNS(C)(=O)=O)no1` (stereo not given) the value was -0.995%.
For `CN(CCC(F)(F)F)C(=O)[C@H]1CSCN1C(=O)OC(C)(C)C` the value was -17.7%; for `COc1ccccc1CC1CCCN(CC(N)=O)C1` (stereo not given), 28.2%.
For `COCCCN1CCCN(C(C)C(=O)Nc2cccc(I)c2)CC1` (stereo not given) the value was -31.1%; for `CCCc1n[nH]cc1C(=O)N1CCC(c2nccn2CCOC)CC1`, 10%; for `CC(=O)N1CCC(Cc2cnc(-c3c(C)n[nH]c3C)cn2)C1` (stereo not given), -7.52%.

These data come from ChEMBL document CHEMBL3988442, “University of Dundee, Small-Polar-MMV Screening Library” (2021).
